Assay results: PubChem BioAssay (NCI)
Compounds without any hit were thinned out: in the full panel of roughly 83,000, 20% have a hit.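 Assay: single dose, 48 h. Readout: percent growth (0 = no net growth; negative = cell death). Active: <10.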 Unmarked numbers belong to inactive results. Activity calls are given as the source filed them.

Tests used:
Assay in all cases: NCI-60 one-dose screen, 48 h (100 = growth as untreated, 0 = no growth, -100 = all killed)
[1] = tested on: HT29 colon; details: 10 µM unless noted
[2] = tested on: SNB-75 CNS; details: 10 µM unless noted
[3] = tested on: SNB-19 CNS; details: 10 µM unless noted
[4] = tested on: U251 CNS; details: 10 µM unless noted
[5] = tested on: PC-3 prostate; details: 10 µM unless noted
[6] = tested on: SK-MEL-5 melanoma; details: 10 µM unless noted
[7] = tested on: UACC-62 melanoma; details: 10 µM unless noted
[8] = tested on: LOX IMVI melanoma; details: 10 µM unless noted
[9] = tested on: SK-MEL-28 melanoma; details: 10 µM
[10] = tested on: SK-MEL-2 melanoma; details: 10 µM unless noted

Compound	growth [1]	growth [2]	growth [3]	growth [4]	growth [5]	growth [6]	growth [7]	growth [8]	growth [9]	growth [10]
CN1CCN(Cc2ccc(C(=O)Nc3cncc(C#Cc4cnc5cccnn45)c3)cc2C(F)(F)F)CC1	23%	96.9%	95%	65.2%	60.4%	74.3%	74.2%	56%	67%	31.8%
CN(C)c1ccc(N=Cc2ccc(N3CCOCC3)cc2)cc1	84.2%	81.3%	90.9%	46.6%	54.1%	82%	84.8%	74.3%	–	67.2%
COC(=O)c1c2c(c(C)[n+]([O-])c1C)C(=O)C=C(NCc1ccccc1)C2=O	5.35% (active)	-71.5% (active)	-11.4% (active)	-9.66% (active)	4.06% (active)	-98.5% (active)	-72.3% (active)	-28.2% (active)	–	-29.6% (active)
OCCNc1nc(Nc2ccc(C3=NN(c4cc(Cl)cc(Cl)c4)C(c4ccc(C(F)(F)F)cc4)C3)cc2)nc(N2CCOCC2)n1 (stereo unspecified)	55.9%	68.4%	87.6%	63.4%	62.9%	76%	69.7%	44.8%	81.4%	116%
CC(C)C[C@H](C(=O)N[C@H](C(N)=O)C(C)C)N1CC=CCN(OCc2ccccc2)S1(=O)=O	102% [2.5 µM]	69.7% [2.5 µM]	94.7% [2.5 µM]	97.1% [2.5 µM]	98.5% [2.5 µM]	106% [2.5 µM]	98.8% [2.5 µM]	95.7% [2.5 µM]	–	98.9% [2.5 µM]
COC(=O)c1c2c(c(C)[n+]([O-])c1C)C(=O)C=C(NCc1ccc(F)c(F)c1)C2=O	1.02% (active)	-96.7% (active)	-67.2% (active)	-31.9% (active)	3.37% (active)	-100% (active)	-83.9% (active)	-72.7% (active)	–	-50.1% (active)
O=c1cc(NC2CCN(CCCc3ccccc3)CC2)c2cc(Cl)ccc2o1	-12.9% (active)	-5.24% (active)	25.6%	-24.7% (active)	0% (active)	-54.6% (active)	9.81% (active)	-1.07% (active)	8.62% (active)	-44% (active)
Cc1cc(Nc2ccc(OCc3ccccc3)cc2)nc2cc(O)ccc12	2.05% (active)	81.6%	70.5%	10.2%	53.5%	9.21% (active)	71.7%	13.3%	–	70.4%
Brc1ccc(Nc2nc3ccccc3nc2Nc2ccc(Br)cc2)cc1	-46.1% (active)	-7.54% (active)	16.6%	-58.5% (active)	-0.436% (active)	-85.6% (active)	-16.2% (active)	-87% (active)	–	-58% (active)
CCOC(=O)C1=C(C)N=c2s/c(=C\c3ccccc3O)c(=O)n2C1c1ccc(OC)c2ccccc12 (stereo unspecified)	-52.2% (active)	-44.2% (active)	58.1%	-68.6% (active)	22.9%	-98.1% (active)	-85.4% (active)	-85.6% (active)	-96.2% (active)	-75.5% (active)
O=S1(=O)N(Cc2ccccc2)[C@@H](Cc2ccccc2)[C@H](O)[C@H](O)[C@H](Cc2ccccc2)N1Cc1ccccc1	6.95% (active)	13.3%	17%	4.33% (active)	4.89% (active)	-1.02% (active)	5.81% (active)	-11.3% (active)	–	-5.68% (active)
O=c1c(-c2nc3ccccc3[nH]2)cc2ccccc2n1Cc1cn(Cc2ccc(F)cc2)nn1	2.52% (active)	-19.2% (active)	21.8%	14.2%	22%	6.69% (active)	17.2%	12.8%	45.1%	36%
Oc1c(C(Nc2ccccn2)c2cccc(Oc3ccccc3)c2)ccc2cccnc12 (stereo unspecified)	-93.5% (active)	-99.1% (active)	-80.7% (active)	-89.2% (active)	-90.3% (active)	-68.1% (active)	-86.6% (active)	-86.5% (active)	–	-82.9% (active)
CC1=C(C(=O)OCC2CCN(C(=O)OC(C)(C)C)CC2)[C@H](c2cccc(Br)c2)C2=C(CC(C)(C)CC2=O)N1	16.7%	47.8%	42.5%	30%	17.5%	-32.8% (active)	36.1%	17.5%	50.1%	61.1%
COc1cc(C2C3=C(COC3=O)N(CCO)c3cc4c(cc32)CCC4)cc(OC)c1O (stereo unspecified)	0.722% (active)	3.02% (active)	31.2%	15.3%	31.7%	11.8%	39.8%	28.2%	–	89%
CSc1nc2c(c(=O)n1C)N=C1c3ccccc3C(=O)C1C(c1ccccc1)N2 (stereo unspecified)	52.2%	50%	82.4%	74.5%	64.9%	69.2%	107%	74.5%	–	66.2%
COc1ccc(C2C3=C(COC3=O)N(CCO)c3cc4c(cc32)OCCO4)cc1 (stereo unspecified)	50.7%	60.4%	81.2%	87%	72.9%	60.8%	72.4%	77.4%	–	95%
COc1ccc(Cn2c(Br)c3c(c2-c2cc(OC)c(OC)c(OC)c2)CCc2sc(NC(C)=O)nc2-3)cc1	33.7%	25.3%	41%	39.2%	43.7%	16.6%	29.7%	33.3%	–	55.6%
Cc1ccc2sc3c(NCCCNCCO)nc4ccccc4c3c(=O)c2c1	-65% (active)	33.3%	68.5%	-39.5% (active)	39.3%	85.6%	-25.3% (active)	-27.3% (active)	–	90.8%
COc1ccc(CN2CCCC(C(=O)c3ccc(C(F)(F)F)cc3)C2)c(O)c1 (stereo unspecified)	1.6% (active)	-1.83% (active)	44.1%	18.5%	25.6%	19.6%	28.3%	25.5%	36.4%	-43.2% (active)
Nc1nc2c(ncn2[C@@H]2O[C@H](CS)[C@@H](O)[C@H]2O)c(=O)[nH]1	99.9%	92.6%	95.3%	99.3%	101%	97%	93.6%	96.9%	–	120%
COC(=O)/C(CCC=C(C)C)=C1\[C@@H](OC(C)=O)C[C@@]2(C)[C@H]1CC(=O)[C@H]1[C@@]3(C)CC[C@H](NCc4ccccc4)[C@@H](C)[C@@H]3CC[C@@]12C	37.8%	83.2%	95.7%	74%	70.4%	89.6%	86.7%	81.8%	96.7%	106%
O=C(/C=C/c1cccc(Cl)c1)OCc1ccc2cc1OCC#C/C=C\C#CCO2	89.3%	80.9%	93.9%	102%	96.2%	106%	89.2%	88.4%	–	113%
Cc1ccc(S(=O)c2ccc([N+](=O)[O-])c3nonc23)cc1 (stereo unspecified)	93.8%	112%	117%	96.4%	92.6%	100%	108%	73.6%	–	112%
O=S(=O)(c1ccc(NC(=S)NC23CC4CC(CC(C4)C2)C3)cc1)N1CCCCC1	94.1%	93.3%	99.9%	85.2%	8.79% (active)	87.7%	80.8%	96.9%	–	106%
Cn1c(/C=C(\C#N)c2ccccc2)nc2c(N3CCOCC3)nc(Cl)nc21	-54.6% (active)	-94.9% (active)	56.9%	3.21% (active)	-62.3% (active)	-53.8% (active)	-86.1% (active)	-87.9% (active)	-78.6% (active)	-34.4% (active)
COc1cc(/C=C/C(=O)c2c(C)nc3ccccc3c2/C=C/c2ccccc2)cc(OC)c1OC	-1.3% (active)	14.2%	1.12% (active)	-14.1% (active)	20.5%	8.08% (active)	10.5%	-86.7% (active)	–	-6.78% (active)
COc1cc(C(=O)NN=C2c3ccccc3-c3ccccc32)cc(OC)c1OC	5.22% (active)	14.2%	42.4%	20.9%	31%	7.14% (active)	44.2%	28.7%	–	6.51% (active)
